From PubChem BioAssay (NCATS) come the findings set out here.

Assay [1] can be described thus: qHTS of pediatric cancer cell lines to identify multiple opportunities for drug repurposing: Primary screen for SK-N-SH cells (AID 1347098). Further: nearly all actives have a fitted effect of over 65% in size. Put shortly: (§1)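 Cells (500-1,000/well) rested 5 h, then received compounds for 48 h; metabolically active cells were measured by CellTiter-Glo luminescence. Final concentrations spanned up to 46 µM (MIPE, 11-point) or 0.59 nM-46 µM (NPC, 8-point) in primary screens, 11-point in follow-ups.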

Assay [2] is described as follows: qHTS of pediatric cancer cell lines to identify multiple opportunities for drug repurposing: Primary screen for NB1643 cells (AID 1347099). Further: nearly all actives have a fitted effect of over 50% in size. In a few lines:
(§2)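 Following a 5-hour attachment period, cells at 500-1,000/well received compounds and were cultured for 48 hours. CellTiter-Glo was added and luminescence read to estimate viable, metabolically active cells.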
For orientation: In qHTS, concentration-response curves come from the screen itself.

The nature of assay [3]: qHTS of pediatric cancer cell lines to identify multiple opportunities for drug repurposing: Primary screen for LAN-5 cells (AID 1347100). Put shortly: (§3)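 Cells (500-1,000/well) in growth media were settled 5 h at 37 degrees C, then given compounds for 48 h. Viability was read as CellTiter-Glo luminescence. Primary runs used MIPE at 11 points (0.78 nM-46 µM) and NPC at 8 points (0.59 nM-46 µM); follow-ups used 11 points.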

Assay [4] is described as follows: qHTS of pediatric cancer cell lines to identify multiple opportunities for drug repurposing: Primary screen for OHS-50 cells (AID 1347103). Further: nearly all actives have a fitted effect of over 40% in size. Put shortly:
as §1

The nature of assay [5]: qHTS of pediatric cancer cell lines to identify multiple opportunities for drug repurposing: Primary screen for Rh30 cells (AID 1347107). Further: nearly all actives have a fitted effect of over 75% in size. Put shortly: as §3
The nature of assay [6]: qHTS of pediatric cancer cell lines to identify multiple opportunities for drug repurposing: Primary screen for MG 63 (6-TG R) cells (AID 1347105). Further: nearly all actives have a fitted effect of over 50% in size. Put shortly: as §2
Assay [7] is described as follows: qHTS of pediatric cancer cell lines to identify multiple opportunities for drug repurposing: Primary screen for BT-12 cells (AID 1347101). Further: nearly all actives have a fitted effect of over 25% in size. Put shortly: as §1
Assay [8] can be described thus: qHTS of pediatric cancer cell lines to identify multiple opportunities for drug repurposing: Primary screen for control Hh wild type fibroblast cells (AID 1347106). Further: nearly all actives have a fitted effect of over 55% in size. In a few lines:
as §3

The nature of assay [9]: qHTS of pediatric cancer cell lines to identify multiple opportunities for drug repurposing: Primary screen for Rh18 cells (AID 1347102). Further: nearly all actives have a fitted effect of over 65% in size. Put shortly:
as §3

Assay [10] is described as follows: qHTS of pediatric cancer cell lines to identify multiple opportunities for drug repurposing: Primary screen for RD cells (AID 1347104). Further: nearly all actives have a fitted effect of over 55% in size. Put shortly:
as §2

Results filed as inconclusive are left out. Calls of active or inactive are those of the source. The call rests on the fitted dose curve; in most records, active means well fitted curve in the direction sought with a large enough effect; inconclusive means small, poorly fitted or top-dose-only effect, or another doubt; inactive means no such curve, though single readings can be large; an effect the other way counts as inactive or inconclusive.
Potency means the concentration at half of the fitted maximal effect.

With `CO[C@H]1C(=O)[C@]2(C)[C@@H](OC)C[C@H]3OC[C@@]3(OC(C)=O)[C@H]2[C@H](OC(=O)c2ccccc2)[C@]2(O)C[C@H](OC(=O)[C@H](O)[C@@H](NC(=O)OC(C)(C)C)c3ccccc3)C(C)=C1C2(C)C`, the Potency result in [1], in assay [2] and in [5] was “inactive” each time. For the same compound, the Potency in [3] is 0.001 µM (active); in [4], 0.685 µM (active).

As to `O=C1NC(=O)C(=Cc2ccc3nccnc3c2)S1`, the Potency result in assay [1] is “inactive”. Further, the Potency was 7.24 µM (active) in assay [2], 4.21 µM (active) in assay [4] and 5.12 µM (active) in [6].

Turning to `CC(=O)O[C@]1(C(C)=O)CC[C@@H]2[C@@H]3C[C@H](C)C4=CC(=O)CC[C@]4(C)[C@H]3CC[C@@]21C`, the Potency in assay [1] is 24.1 µM (active); in assay [2] it was 20.9 µM (active); in assay [7], 24.3 µM (active); in [4], 24.3 µM (active). The Potency result in [8] is “inactive”.

Turning to `COc1ccc2cccc(CCNC(C)=O)c2c1`, the Potency result in [1], in [3], in assay [7], in assay [9], in [4] and in assay [10] was “inactive” in each case. Besides, the Potency result in assay [6], in assay [8] and in assay [5] was “inactive” in each case.

Consider `O=c1cc(N2CCOCC2)oc2c(-c3cccc4c3sc3ccccc34)cccc12`, for which, in assay [1], the Potency entry was “inactive”. The Potency in [3] was 14.8 µM (active); in [7], 24.3 µM (active); in [9], 18.7 µM (active); in assay [4], 7.69 µM (active); in assay [10], 13.2 µM (active); in assay [6], 14.8 µM (active).

In the case of `CN(C)Cc1ccc(-c2nc3cccc4c3n2CCNC4=O)cc1`, the Potency in [1] was 21.5 µM (active); in assay [2], 23.5 µM (active); in [10], 16.6 µM (active). In addition, the Potency entry in assay [9], in assay [6] and in assay [5] was “inactive” each time.

On to `O=C(CCc1ccc(O)cc1)c1c(O)cc(O)cc1O[C@@H]1O[C@H](CO)[C@H](O)[C@H](O)[C@H]1O`, for which the Potency entry in [1], in [3], in [7], in [9], in assay [4] and in assay [10] was “inactive” each time. The Potency entry in [6], in assay [8] and in [5] was “inactive” in each case.

As to `Cc1ccccc1C(C(=O)NC1CCCCC1)N(C(=O)Cn1ccnc1C)c1cccc(F)c1` (stereo not given), the Potency entry in assay [1], in assay [2], in assay [3], in assay [7], in assay [9] and in [6] was “inactive” each time. The Potency result in assay [8] and in assay [5] was “inactive” each time.

As to `NC(CO)(CO)CCc1ccc(Sc2cccc(OCc3ccccc3)c2)cc1Cl`, the Potency in assay [1] is 19.2 µM (active); in [2] it was 16.6 µM (active); in assay [3], 4.18 µM (active); in assay [7] it was 30.6 µM (active); in assay [4] it was 27.3 µM (active); in [10], 33.2 µM (active). Besides, in [6], the Potency is 29.6 µM (active). Besides, the Potency entry in assay [5] was “inactive”.

On to `CC(=O)Nc1ccc([C@H](C)C(=O)Nc2ncc(C(C)C)s2)cc1`, for which the Potency in assay [1] is 4.82 µM (active); in [2], 1.18 µM (active); in assay [7], 1.22 µM (active); in assay [9] it was 7.43 µM (active); in assay [10], 4.18 µM (active); in [6], 1.87 µM (active). In assay [5], the Potency result was “inactive”.

Consider `COc1cc2c(cc1OC)CN(CCc1ccc(NC(=O)c3cc(OC)c(OC)cc3NC(=O)c3cnc4ccccc4c3)cc1)CC2`, for which the results for the Potency in assay [1] and in [2] were 19.2 µM (active) and 14.8 µM (active), respectively. In addition, the Potency entry in assay [7], in assay [9], in assay [6], in assay [8] and in assay [5] was “inactive” throughout.

Regarding `CCOc1ccc(Nc2nc(-c3c(C)nc4ccccn34)cs2)cc1`, the Potency result in assay [1], in [2], in [9], in assay [10], in [6] and in assay [8] was “inactive” each time. The Potency result in assay [5] was “inactive”. The Potency in assay [3] is 0.001 µM (active); in assay [4], 0.0039 µM (active).

In the case of `CO[C@@H](C(=O)N1Cc2[nH]nc(NC(=O)c3ccc(N4CCN(C)CC4)cc3)c2C1)c1ccccc1`, the Potency in [1] is 2.15 µM (active); in assay [2], 0.118 µM (active); in [3], 0.0372 µM (active); in assay [9], 0.935 µM (active); in assay [10] it was 5.26 µM (active); in assay [6], 1.48 µM (active). Moreover, in assay [5], the Potency result is “inactive”.

With `CC(C)(C)c1cc(C(=O)O)c(NC(=O)Nc2ccc3[nH]ncc3c2)s1`, the Potency result in assay [1], in [3], in assay [7], in assay [9], in [4] and in [6] was “inactive” in each case. The Potency entry in assay [8] was “inactive”.

Regarding `C[C@H](NC(=O)C(=O)Nc1ccccc1C(C)(C)C)C(=O)N[C@@H](CC(=O)O)C(=O)COc1c(F)c(F)cc(F)c1F`, the Potency entry in [1], in [9], in [8] and in [5] was “inactive” throughout. Besides, the Potency is 9.35 µM (active) in assay [2] and 14.8 µM (active) in assay [6].

As for `O=C1C[C@@H](c2ccc(O)cc2)Oc2cc(O)cc(O)c21`, the Potency result in assay [1], in assay [2], in assay [3], in [9], in [4] and in assay [10] was “inactive” throughout. Also, the Potency entry in assay [6], in [8] and in [5] was “inactive” in each case.

Take `C[C@H](NC(=O)c1sccc1OCc1ccc(Cl)cc1)c1ccccc1`: the Potency result in assay [1], in assay [3], in assay [9] and in [8] was “inactive” each time. Further, the Potency in [7] is 19.3 µM (active); in [4] it was 12.2 µM (active); in [10], 29.6 µM (active); in assay [5] it was 18.7 µM (active).

Consider `CC1(C)O[C@H]2C[C@@H]3[C@H]4CCC5=CC(=O)C=C[C@]5(C)[C@@]4(F)[C@@H](O)C[C@]3(C)[C@]2(C(=O)CO)O1`, for which the Potency entry in [1], in assay [9], in assay [10], in assay [6], in [8] and in [5] was “inactive” throughout. The Potency in assay [2] was 14.8 µM (active); in [3] it was 7.43 µM (active).

In the case of `CC=CC[C@@H](C)C(=O)[C@H]1C(=O)N[C@@H](C(C)C)C(=O)N(C)CC(=O)N(C)[C@@H](CC(C)C)C(=O)N[C@@H](C(C)C)C(=O)N(C)[C@@H](CC(C)C)C(=O)N[C@@H](C)C(=O)N[C@H](C)C(=O)N(C)[C@@H](CC(C)C)C(=O)N(C)[C@@H](CC(C)C)C(=O)N(C)[C@@H](C(C)C)C(=O)N1C`, the Potency in [1] is 30.4 µM (active); in assay [4] it was 24.3 µM (active). For the same compound, the Potency entry in assay [9], in [10], in assay [6], in [8] and in assay [5] was “inactive” in each case.

In the case of `Cc1c[nH]c(C=C2C(=O)Nc3ccccc32)c1CCC(=O)O`, the figures for the Potency in assay [1] and in [3] were 24.1 µM (active) and 18.7 µM (active), respectively. The Potency entry in assay [7], in assay [10] and in assay [6] was “inactive” throughout.

`COc1cc(N2CCC(N3CCN(C)CC3)CC2)ccc1Nc1ncc(Cl)c(Nc2ccccc2S(=O)(=O)C(C)C)n1`: the Potency was 4.82 µM (active) in assay [1], 0.001 µM (active) in assay [3], 29.6 µM (active) in assay [8] and 1.05 µM (active) in assay [5].

For the compound `CC(C)OC(=O)C(C)(C)Oc1ccc(C(=O)c2ccc(Cl)cc2)cc1`, the Potency result in assay [1], in [3], in assay [9], in assay [10], in assay [6] and in assay [8] was “inactive” each time. In addition, the Potency result in [5] was “inactive”.

As for `N[C@@]1(C(=O)O)CS(=O)(=O)[C@H]2[C@H](C(=O)O)[C@H]21`, the Potency entry in assay [1], in [9], in assay [6], in [8] and in [5] was “inactive” throughout.

Turning to `CCN(CC)C(=O)c1ccc(O)c(OC)c1`, the Potency result in [1], in [3], in assay [7], in assay [9], in assay [10] and in [6] was “inactive” in each case. Further, the Potency entry in [8] and in assay [5] was “inactive” throughout.
